KB-V1 MDR tox – KB-V1 MDR subline cytotoxicity | KB-V1 MDR cells viability, CellTiter-Glo, 72 h | Potency, µM (top dose mostly 46.1 µM), most hits filed as cytotoxic | actives 3.4% (n = 400,000) | AID 1347076; further: nearly all actives have a fitted effect of over 60% in size
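KB-V1 MDR subline cells in DMEM (phenol-red free, 10% FBS) exposed to compounds in qHTS concentration series for 72 h at 37 degrees C. Viability read by CellTiter-Glo luminescence; concentration-effect curves fitted after normalization and correction.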
HT1080-NT tox – kills 2HG-producing HT-1080-NT fibrosarcoma cells | HT-1080-NT fibrosarcoma viability, CellTiter-Glo ATP luminescence, 48 h | actives 1.6% (n = 360,000) | Potency, µM (series often up to 46.1 µM), most hits filed as cytotoxic | AID 686970;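 further: NT is the 2HG producing partner of a matched IDH1 knockdown line; nearly all actives have a fitted effect of over 55% in size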
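A 48-hour cytotoxicity screen used HT-1080-NT cells plated 2 hours before compound delivery. ATP-based CellTiter-Glo luminescence measured viability, normalized to DMSO and no-cell controls.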
KB-3-1 cytotox – KB-3-1 parental cell cytotoxicity; KB-3-1 viability, CellTiter-Glo ATP luminescence, 72 h; Potency, µM (top dose mostly 46.1 µM), hits mostly cytotoxic; actives 1.4% (n = 400,000); AID 1347075; further: nearly all actives have a fitted effect of over 60% in size
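Multi-concentration cytotoxicity screen in KB-3-1 cells grown in DMEM lacking phenol red with 10% FBS. After 72 h at 37 °C with compound, ATP-dependent luminescence was recorded.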
MCF10A rereplic – inducers of DNA re-replication in MCF 10A breast cells. MCF 10A DNA re-replication, Hoechst nuclear intensity, 48 h. Potency, µM (top dose mostly 46.1 µM), usual class: activators. actives 2.9% (n = 350,000); further: nearly all actives have a fitted effect of over 50% in size
SW480 rereplic – DNA re-replication induction in SW480 cells; SW480 DNA re-replication, Hoechst DNA content imaging, 48 h; Potency, µM (highest dose often 46.1 µM), hits mostly activators; actives 1.8% (n = 340,000); AID 624297; further: nearly all actives have a fitted effect of over 55% in size
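SW480 cells exposed to compounds for 48 hr at 37 C, 5% CO2, then Hoechst-stained 40 min. Nuclear DNA content imaged by fluorescence scanning (405 nm excitation, 500-530 nm emission); re-replication scored as increased high-intensity nuclei.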
HT1080 IDH1KD tx – toxicity to HT-1080 IDH1 knockdown cells (counter line); HT-1080 IDH1 knockdown viability, ATP luminescence, 48 h; Potency, µM (doses to about 46.1 µM), hits mostly cytotoxic; actives 2% (n = 360,000)
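Knockdown cells (IDH1KD HT-1080) received compounds 2 h after plating at 750 cells/well and were kept 48 h at 37 °C in 5% FBS RPMI. A CellTiter-Glo luminescence read gave % activity for curve fitting.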
Hits are given with their value; n = inactive; u = inconclusive; x = no result shown. The list is not random: actives were taken first. Their share in the collection is about 8%. The call rests on the fitted dose curve; in most records, active means well fitted curve in the direction sought with a large enough effect; inconclusive means small, poorly fitted or top-dose-only effect, or another doubt; inactive means no such curve, though single readings can be large; an effect the other way counts as inactive or inconclusive.

SMILES	KB-V1 MDR tox	HT1080-NT tox	KB-3-1 cytotox	MCF10A rereplic	SW480 rereplic	HT1080 IDH1KD tx
CC(C)CNC(=O)c1cc2nc3c(c(C(F)(F)F)n2n1)CCc1ccccc1-3	n	u	n	n	n	n
CCOC(=O)/C(=C/c1ccc(OC(F)F)cc1)C1=Nn2c(nnc2-c2ccc(Cl)cc2)SC1	u	3.3µM	u	3.7µM	7.3µM	3.7µM
CC1(C)Cc2nc3sc4c(=O)[nH]cnc4c3cc2CS1	n	n	n	n	n	n
C[C@H](O)[C@@H]1C(=O)N2CCc3c([nH]c4ccccc34)[C@@H]2C[C@@H]1N(C)C(=O)Nc1ccccc1	n	n	n	x	x	n
Cc1c(C(=O)Nc2cc(F)cc(F)c2)cnn1-c1ccccc1	n	n	n	n	n	n
COC(=O)c1c(NS(=O)(=O)c2ccc3ccccc3c2)sc2c1CCCC2	16µM	n	n	u	n	u
COc1ccccc1NC(=O)c1nnn(Cc2ccccc2)c1NC(C)=O	n	n	n	n	n	n
Cc1cc(C)n(-c2cc(C(C)(C)C)nc3c(-c4ccc(Cl)cc4)cnn23)n1	n	u	n	23.1µM	u	u
COc1ccccc1Nc1nc2ccc(C)cc2cc1C#N	n	n	n	n	n	n
COC(=O)C1C(c2ccccc2)C(C(=O)OCc2ccco2)C1c1ccccc1 (configuration not stated)	13µM	n	u	u	n	n
O=C(Nc1ccc(Cl)c(S(=O)(=O)N2CCCCC2)c1)c1cnccn1	n	n	n	n	n	n
COc1ccc2nc(NC(=O)c3ccoc3C)sc2c1	7.3µM	10µM	n	u	n	11µM
COc1cc(C(CCN2CCCC(C)C2)c2c(OC)cc(OC)c3c(-c4ccccc4)cc(=O)oc23)cc(OC)c1OC (configuration not stated)	n	18µM	u	n	n	u
COc1ccc(CNCCC(c2ccc(OC(C)C)cc2)c2ccccc2OC)cc1 (configuration not stated)	21µM	u	u	u	u	u
Cc1nc2c(cnn2-c2ccccc2)c(=O)[nH]1	n	n	n	n	n	n
CCN(CC)c1ccc(/C=N/NC(=S)NCc2ccccc2)c(O)c1	n	n	7.3µM	16µM	16µM	u
CC(CC(=O)Nc1cc([N+](=O)[O-])ccc1Cl)c1ccccc1 (configuration not stated)	u	n	n	n	n	n
O=c1c2ccccc2nc2c3ccccc3c3nncn3n12	7.3µM	n	u	n	n	n
CC1(C)NC(=O)N(CCCCOc2ccc(Cl)cc2C=O)C1=O	n	23µM	n	n	u	u
CCCCN(Cc1ccccc1)S(=O)(=O)c1cc(Br)cc2c1N(C(C)=O)C(C)C2 (configuration not stated)	21µM	u	n	n	n	u
CC(=O)c1cnc2c(-c3ccccc3)cnn2c1C	20.6µM	n	u	n	n	n
O=C1NC[C@H](c2ccccc2)OC(=O)[C@H](Cc2ccc(F)cc2)CC/C=C/C[C@@H]1CC(=O)N(CCO)Cc1ccccc1	n	u	n	u	n	x
CCOC(=O)c1nn(-c2ccccc2C)c2nc(-c3ccc(C)cc3)c(C#N)c(=O)n12	n	n	n	n	n	n
N#CC(C#N)=C1C=CC=CN1/C(=C\c1ccccc1Cl)C(=O)c1ccccc1	u	u	u	6.5µM	9.2µM	2.6µM
Cc1cc2oc(=O)cc(CN(C)Cc3ccccc3Cl)c2cc1C	n	n	n	n	n	n
SMILES	KB-V1 MDR tox	HT1080-NT tox	KB-3-1 cytotox	MCF10A rereplic	SW480 rereplic	HT1080 IDH1KD tx
c1ccc2c(c1)CCN(c1nc3cc4c(cc3s1)OCCO4)C2	u	u	u	15µM	n	u
CCCCCc1nc2sc3c(c2c(=O)n1NC(=O)c1ccc([N+](=O)[O-])cc1)CC(C)(C)OC3	u	5.8µM	n	u	n	5.8µM
N=c1c(-c2nc3ccccc3[nH]2)cc(C(=O)c2ccco2)nn1-c1ccccc1	n	n	n	n	7.3µM	n
COc1ccccc1-n1c(SCC(=O)NC2CCS(=O)(=O)C2)nc2cc([N+](=O)[O-])ccc21 (configuration not stated)	n	n	n	n	n	n
Cc1ccc(N(C(=O)c2snc(C(N)=O)c2N)C(CC(C)C)C(=O)NC2CCCC2)cc1 (configuration not stated)	n	u	n	u	u	n
Cc1ccc(S(=O)(=O)N(C)C)cc1NC(=O)CSc1nnc(C2CC2)n1C1CC1	n	n	n	n	n	n
CCC(=O)N1N=C(c2ccccc2)CC1c1ccc([N+](=O)[O-])cc1 (configuration not stated)	15µM	n	n	n	u	n

From PubChem
